Bioassay records as filed in PubChem.
Most compounds without a hit are left out; they make up all but 1.7% or so of the library.
GLP1R inv ag = qHTS of GLP-1 Receptor Inverse Agonists (Inhibition Mode); HEK293 GLP-1R CRE-luciferase, luminescence, 24 h; GLP-1R form is constitutively active; Potency, µM (titrated, usually from 38.3 µM), inactives show at the top dose activity change, negative = inhibition, most hits filed as inhibitors; 410,000 tested, 1.6% active; further: on the % scale 0 is the no-effect control and ±100 the full control effect; nearly all actives have a fitted effect of over 55% in size
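Inverse agonists were sought by their lowering of basal cAMP reporter luciferase output in HEK293 cells stably carrying constitutively active human GLP-1R, after 24 h compound treatment.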
PTHR1 ag = qHTS for PTHR1 Agonists: Primary Screen; Parathyroid hormone/parathyroid hormone-related peptide receptor (Homo sapiens), Q03431; HEK293 GP2 PTHR1 cells, GloSensor cAMP luminescence, 1 h; Potency, µM (doses to about 115 µM), inactives show top-dose activation, usual class: activators; 410,000 tested, 0.075% active; AID 743266, 2014; further: nearly all actives have a fitted effect of over 55% in size
Target sequence (Q03431 whole entry, looked up): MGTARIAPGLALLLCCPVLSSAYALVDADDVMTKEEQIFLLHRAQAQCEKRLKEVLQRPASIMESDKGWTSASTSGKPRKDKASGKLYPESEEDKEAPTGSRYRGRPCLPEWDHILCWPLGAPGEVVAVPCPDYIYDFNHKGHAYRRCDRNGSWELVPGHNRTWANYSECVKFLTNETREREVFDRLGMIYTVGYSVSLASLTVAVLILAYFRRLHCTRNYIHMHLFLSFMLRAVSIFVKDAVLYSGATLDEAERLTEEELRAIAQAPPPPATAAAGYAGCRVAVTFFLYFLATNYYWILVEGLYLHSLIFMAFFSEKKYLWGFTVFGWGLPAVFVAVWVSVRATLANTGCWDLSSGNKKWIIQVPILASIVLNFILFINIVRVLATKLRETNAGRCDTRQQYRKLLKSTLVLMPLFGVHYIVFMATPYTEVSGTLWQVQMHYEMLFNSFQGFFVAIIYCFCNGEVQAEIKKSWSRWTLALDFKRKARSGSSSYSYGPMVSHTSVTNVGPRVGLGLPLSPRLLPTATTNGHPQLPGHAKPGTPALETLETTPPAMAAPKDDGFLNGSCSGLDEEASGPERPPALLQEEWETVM
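HEK-293-derived GP2 cells expressing PTHR1 and a GloSensor cAMP reporter, 3,000/well, plated overnight, given luciferin plus IBMX (each 0.5 mM as added) for 1 h at 37 °C, then compound for 1 h at 37 °C. Luminescence was read after 15 min at room temperature.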
GLP1R cytotox = qHTS of GLP-1 Receptor Inverse Agonists: Cytotox Screen | HEK293 cAMP-luciferase reporter cells, luminescence, 24 h | Potency, µM (series often up to 38.3 µM), inactives show at the top dose activity change, negative = inhibition, most hits filed as inhibitors | AID 624418, 2012 | 410,000 tested, 0.13% active;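 further: loss of luciferase light is scored as toxicity; on the % scale 0 is the no-effect control and ±100 the full control effect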
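To flag toxic compounds, the library was rerun on cells for 24 hr at 37 deg C and 5% CO2. Viability-linked luminescence was captured 12 min after adding luciferase detection reagent.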
GLP1R ag = qHTS of GLP-1 Receptor Agonists. Glucagon-like peptide 1 receptor (Homo sapiens), P43220. HEK293 GLP-1R CRE-luciferase, luminescence, 4-6 h; cells express a hypersensitive GLP-1R form. Potency, µM (doses to about 45.6 µM), for inactives: top-dose activation, hits mostly activators. 380,000 tested, 0.007% active; further: % of control where 0% means no effect
* marks the source's active call; other numbers are inactive results; i = inactive; ? = inconclusive; . = not tested or not shown; [ ] = remark or other dose. The call rests on the fitted dose curve; in most records, active means well fitted curve in the direction sought with a large enough effect; inconclusive means small, poorly fitted or top-dose-only effect, or another doubt; inactive means no such curve, though single readings can be large; an effect the other way counts as inactive or inconclusive. Potency means the concentration at half of the fitted maximal effect.

SMILES | GLP1R inv ag | PTHR1 ag | GLP1R cytotox | GLP1R ag
CC(C)c1ccc(/C=C/C(=O)NC(=S)Nc2ccc(CN3CCOCC3)cc2)cc1 | ? | -31% | 10µM* | -1%
COc1ccc(N2CCN(CCNC(=O)Nc3ccc(C)c(Cl)c3)CC2)cc1 | 2.8µM* | -64% | 1% | 0%
CCOc1ccc(C(O)(c2ccccc2OC)C(CN2CCCC2)c2ccccc2)cc1 (configuration not stated) | ? | i | -14% | -3%
CC1(C)CCCN(C(=O)N2c3ccccc3Sc3ccccc32)C1 | 4.5µM* | -23% | -5% | 6%
C=C1C(=O)[C@]23C[C@H]1CCC2[C@]1(C)CCC[C@@](C)(C(=O)O)C1C[C@@H]3O (some centres not stated) | 1.8µM* | -44% | ? | -12%
CCN(c1ccccc1)S(=O)(=O)c1ccc(OC)c(NC(=O)Cc2ccc(F)cc2)c1 | ? | -21% | -4% | 13%
CCN(CC)CC(=O)N1c2ccccc2Sc2ccccc21 | -8% | i | -3% | -4%
COc1ccc2cc3cc(C(=O)N4CC(C)CC(C)C4)oc3nc2c1 (configuration not stated) | ? | -18% | -7% | 8%
Cc1cccc(OCCNC(=O)c2ccc(Oc3ccc(C(F)(F)F)cc3[N+](=O)[O-])cc2)c1 | ? | -35% | -8% | 0%
CC(C)CCNC(=O)c1ccc2c(c1)nc1n2CCCCC1 | 6.3µM* | -28% | 1% | .
CSc1ccc(CN(C)C(=O)c2cccc(S(=O)(=O)N3CCN(Cc4ccccc4)CC3)c2)cc1 | 11µM* | -36% | -12% | 7%
O=C1Nc2ccc([N+](=O)[O-])cc2OC1CCN1CCOCC1 (configuration not stated) | -37% | i | -21% | -2%
CC(=O)c1cccc(NC(=S)NCc2ccco2)c1 | -17% | -12% | -30% | -5%
O=C(NC(=S)Nc1ccccc1)c1cc(-c2ccccc2)nc2ccccc12 | ? | i | 14% | -15%
CCOC(=O)c1c(C)n(-c2ccccc2)c2ccc(OC(=O)COc3ccc(Cl)cc3)cc12 | 2% | i | 9% | .
Cc1ccnc(NC(=O)c2cc(S(=O)(=O)NCc3ccccc3)ccc2C)c1 | ? | -22% | 2% | 10%
O=C(O)[C@H]1C[C@@H](CP(=O)(O)O)CCN1 | . | . | . | -3%
Cc1ccc(Nc2cc(C(=O)NCc3cccs3)c3ccccc3n2)c(C)c1 | 2µM* | -16% | -10% | .
C#CCn1c(S(=O)(=O)Cc2ccc(F)cc2)nc(-c2ccccc2)c1-c1ccccc1 | 5.6µM* | -12%[57.5 µM] | 4% | -3%
Clc1nnc(N/N=C/c2ccccc2)c2ccccc12 | ? | -11% | ? | 23%
COc1ccc(CN2C(=O)CSCC2=O)cc1OC | 5% | i | 1% | -6%
CO[C@@H]1C[C@H](O[C@H]2[C@@H](C)[C@H](O[C@@H]3O[C@@H](C)C[C@@H](N(C)C)[C@@H]3OC(C)=O)[C@H](C)C[C@]3(CO3)C(=O)[C@H](C)[C@H](OC(C)=O)[C@H](C)[C@H](C)OC(=O)[C@@H]2C)O[C@H](C)[C@@H]1OC(C)=O | . | . | . | 9%[19.8 µM]
Cc1ccc(-n2[nH]c(=O)c3cccnc32)cc1 | -4% | -11%[57.5 µM] | 4% | -2%
Cc1ccc(-n2nc3c(=O)n(C(C)C(=O)NCCCc4ccccc4)nc(C)c3c2C)cc1 (configuration not stated) | 5µM* | -37% | -15% | 0%
Cc1cccc(NC(=S)Nc2ccccn2)c1 | 11µM* | -15% | ? | 25%
SMILES | GLP1R inv ag | PTHR1 ag | GLP1R cytotox | GLP1R ag
Cc1ccc(Cn2c(CO)cnc2SCC(=O)NCc2ccccc2Cl)cc1 | -23% | -28% | -19% | .
Cc1nc(C)c(C(=O)Nc2ncc([N+](=O)[O-])s2)o1 | 4µM* | -33% | -7% | -3%
COc1ccc(CN([C@H](CO)CC(C)C)S(=O)(=O)N(Cc2ccccc2)[C@H](CO)CC(C)C)cc1 | 4.5µM* | ? | ? | -10%
Cc1ccc(N2C(=O)N(CC(=O)Nc3c(C)cc(C)cc3Cl)C(=O)C2C)cc1 (configuration not stated) | 10µM* | -29% | -7% | 16%
Cn1c(Cl)nc2ccccc21 | 0% | i | -11% | -4%
COc1c(Cl)cc(C(=O)Nc2cccc(-c3nc4ccccc4[nH]3)c2)cc1Cl | 7.9µM* | -2% | ? | .
COc1cc(OC)c(NC(=O)C2CCCN(c3ncnc4c3nc3n4CCCCC3)C2)cc1Cl (configuration not stated) | 3% | i | 4% | .
O=C(CCc1cn(Cc2ccccc2Cl)c2ccccc12)NC1CCCCC1 | 10µM* | -11% | -19% | .
N#CC1=C(N)OC2=C(C(=O)CC(c3ccco3)C2)C1c1ccc(OCc2c(F)cccc2Cl)cc1 (configuration not stated) | 10µM* | -47%[57.5 µM] | -2% | -14%
COc1cc(NC(=O)Nc2cccc(Cl)c2)c(OC)cc1NC(=O)CN1CCCCC1 | 3.2µM* | i | ? | -15%
Cc1cc(C)c2nc(N(CCCN(C)C)C(=O)c3ccc(S(=O)(=O)N4CCCCCC4)cc3)sc2c1 | 13µM* | i | ? | -6%
Cc1ccc(NC(=O)Cn2cc3c(n2)CCCC3)cc1Cl | ? | -7% | 0% | .
Cc1ccccc1S(=O)Cc1ccc(C(=O)NC2CCCCCC2)o1 (configuration not stated) | ? | -38% | -14% | -3%
CC(=O)N(C(C)=O)c1nc(-c2ccccc2)cn1/N=C/c1ccccc1 | 7.9µM* | -20% | ? | 1%
Clc1cccc(-n2cc(-c3ccccc3)c3c(NC4CCCC4)ncnc32)c1 | -1% | -19% | 1% | .
Cc1cc(Br)cc(/C=N/NC(=O)c2ccc3c(c2)OCO3)c1O | ? | -33% | -16% | -7%
O=c1[nH]ncc(N2CCCC2)c1Cl | 11% | i | -1% | 5%
Cc1cc(N2CCN(c3ccc([N+](=O)[O-])c4cccnc34)CC2)c2ccccc2n1 | -3% | i | 4% | 0%
Cc1c(C2=CCN(S(=O)(=O)c3ccc(CC(C)C)cc3)CC2)c2ccccc2n1CC(=O)N1CCCC1 | -8% | 45µM* | 7% | .
CN1CCN(c2ccc(NC(=O)COc3ccc4ccccc4c3)cc2)CC1 | 7.1µM* | i | -7% | 21%
